Measurements: PubChem BioAssay (NCATS)
Records with an inconclusive call do not appear. Entries that show only a call come without a potency. Active and inactive are the calls of the source. Calls follow the shape of the dose curve; as a rule, active = well fitted inhibition curve with a large enough effect; inconclusive = small, poorly fitted or top-dose-only effect; inactive = no such curve, though single readings can be large or run the other way.

Tested on: Zika virus NS2B-NS3 protease (linked construct)
Assay: Primary screen NINDS Rhodamine qHTS for Zika virus inhibitors (AID 1347160); also: nearly all actives have a fitted effect of over 55% in size
Details: purified NS2B-NS3 protease, Rhodamine110 substrate fluorescence; series mostly up to 57.1 µM
Summary of the method: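 In 10 mM Tris-HCl pH 8.0 containing 0.01% Tween 20, linked NS2B-NS3 protease (25 nM final) is exposed to test compounds for 15 min. Cleavage of 1.5 microM Rhodamine110 substrate is tracked by fluorescence over 15 min.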
Potency is read from the fitted curve at half-maximal effect.

| SMILES | Potency |
| --- | --- |
| C[C@@H]1O[C@@H](O[C@@H]2[C@@H](O)[C@@H](O)[C@H](O[C@@H]3[C@@H](O)[C@@H](O[C@]4(CO)O[C@H](CO)[C@@H](O)[C@@H]4OC(=O)/C=C/c4ccc(O)cc4)O[C@H](CO)[C@H]3OC(=O)/C=C/c3ccc(O)cc3)O[C@H]2C)[C@H](O)[C@H](O)[C@H]1O | inactive |
| CC(C)(C)c1cc(CN2CCN(CC(O)c3ccc(Cl)cc3)CC2)cc(C(C)(C)C)c1O (configuration not stated) | inactive |
| CC1(C)CCC2(C(=O)OC3OC(COC4OC(CO)C(O)C(O)C4O)C(O)C(O)C3O)CCC3(C)C(=CCC4C5(C)CCC(O)C(C)(C(=O)O)C5CCC43C)C2C1O (configuration not stated) | inactive |
| CCc1cc2c(=O)c(-c3nc4ccccc4s3)coc2c(CN2CCCCC2)c1O | inactive |
| CC1=CC(=O)OC(C)(CC(C)(O)C(=O)O)C1 (configuration not stated) | inactive |
| CC1(C)CCCC2(C)C(CO)C3CCC2C31 (configuration not stated) | inactive |
| COC1=CC(=O)C[C@@H](C)[C@]12Oc1cc(OC)cc(OC)c1C2=O | inactive |
| CO[C@@H](Cc1ccc(OCCc2nc(-c3ccccc3)oc2C)c2ccsc12)C(=O)O | 12.6 µM (active) |
| COC(=O)C1=CO[C@@H](O[C@@H]2O[C@H](CO)[C@@H](O)[C@H](O)[C@H]2O)[C@@H]2[C@@H](C(=O)OC)[C@@H](O)C(O)[C@H]12 (some centres not stated) | inactive |
| CC1=CC(=O)C2C(C)(C)CC(O)CC2(C)C1CO (configuration not stated) | inactive |
| CC1CCC(=O)CC(O)C(O)CC(=O)O1 (configuration not stated) | inactive |
| COC(=O)C1=CO[C@@H](O[C@@H]2O[C@H](CO)[C@@H](O)[C@H](O)[C@H]2O)[C@@H]2[C@@](C)(O)[C@@H](O)C[C@]12O | inactive |
